Test results published in PubChem BioAssay (NCATS).
Inconclusive results are not listed. Activity calls are given as the source filed them. Unless noted, the call rests on the fitted dose curve; in most records, active means well fitted curve in the direction sought with a large enough effect; inconclusive means small, poorly fitted or top-dose-only effect, or another doubt; inactive means no such curve, though single readings can be large; an effect the other way counts as inactive or inconclusive.

Tests used:
[1] = Cell Viability - BJ (AID 421; calls by dose curve;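 further: potency means the concentration at half of the fitted maximal effect; cells exposed to compound for 40 hours at 37 °C before readout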); details: BJ fibroblast viability, qHTS
Procedure, shortened: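 Cytotoxicity as drop in intracellular ATP (CellTiter-Glo, 20 min RT) after 40 hr compound exposure of BJ fibroblasts at 37 °C. Titrations scaled between DMSO and 100 uM tamoxifen, Hill-fitted for AC50.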

[2] = Cell Viability - Jurkat (AID 426;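 active means dose-dependent loss of cell ATP signal giving a full or clear fitted curve, ranked by lower potency value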;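 further: potency means the concentration at half of the fitted maximal effect; cells exposed to compound for 40 hours at 37 °C before ATP read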); details: qHTS
Procedure, shortened: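 Cytotoxicity taken as drop in cellular ATP (CellTiter-Glo luminescence, 20 min room temperature) after 40 hr, 37C treatment of 5000 Jurkat Clone E6-1 cells per well; concentration-response fitted with Hill equation for AC50.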

[3] = Cell Viability - Hek293 (AID 427;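 active means compounds whose dose-response curve shows a full or clear partial loss of cell viability, called from curve shape rather than a numeric limit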;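 further: potency means the concentration at half of the fitted maximal effect; cells exposed to compound for 40 hours at 37 °C before reading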); details: qHTS
Procedure, shortened: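 Luminescent ATP content (CellTiter-Glo, 20 min at room temperature) was measured after a 40 hr, 37 °C compound exposure of HEK293 cells. AC50 values came from Hill-equation fits of qHTS concentration-response data normalized to DMSO and 100 uM tamoxifen.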

[4] = Cell Viability - HepG2 (AID 433; calls by dose curve;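 further: potency means the concentration at half of the fitted maximal effect; potency for ATP loss meaning cytotoxicity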); details: qHTS
Procedure, shortened: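 HepG2 hepatocellular carcinoma cells (1500/well) were treated with compounds for 40 h at 37 °C in complete medium; intracellular ATP was read by CellTiter-Glo luminescence. Data were normalized to DMSO and 100 uM tamoxifen, and AC50 came from Hill fits.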

[5] = Cell Viability - MRC5 (AID 434; calls by dose curve;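 further: potency means the concentration at half of the fitted maximal effect; potency reflects cytotoxicity seen as loss of intracellular ATP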); details: MRC5 lung fibroblast viability, qHTS
Procedure, shortened: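 AC50 values come from Hill-equation fits of intracellular ATP loss, measured by CellTiter-Glo luminescence. Normal lung fibroblasts (MRC5) had 40 hr compound treatment at 37 C, normalized between DMSO and 100 uM tamoxifen.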

[6] = Cell Viability - SK-N-SH (AID 435; calls by dose curve; further: potency means the concentration at half of the fitted maximal effect); details: SK-N-SH neuroblastoma cell viability qHTS
Procedure, shortened: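 SK-N-SH human neuroblastoma cells (1500/well) were exposed to compounds in complete medium for 40 h at 37 °C, and intracellular ATP was then measured by CellTiter-Glo luminescence. AC50 was taken from Hill fits, normalized to DMSO and 100 uM tamoxifen.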

[7] = target: Mitogen-activated protein kinase 10 (Mus musculus) (UniProt Q61831); assay: JNK3 AlphaScreen Assay (AID 530; active means well fitted curve in either direction with a large enough effect, not every such curve was filed as active;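 further: kinase came from lysate of stimulated human HepG2 cells; signal reports phosphorylation of biotinylated GST-cJun 1-79 at Ser73 with 10 µM ATP; on the % scale 0 is the no-effect control and ±100 the full control effect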); details: JNK3 lysate, c-Jun phosphorylation; series mostly up to 57.1 µM
Procedure, shortened: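 qHTS titrations with 15 min compound pre-incubation before adding ATP (10 uM final). Read-out: AlphaScreen of Ser73-phosphorylated biotin-GST-cJun using HepG2 lysate JNK3 activated by IL-1β and TNFα.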

[8] = Cell Viability - N2a (AID 540); details: N2a mouse neuroblastoma cell viability; activity change, negative = cytotoxicity: at 92.2 µM (top of the series);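 further: plate controls were DMSO alone for no effect and tamoxifen control for full effect; nearly all actives have a fitted effect of over 45% in size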
Procedure, shortened: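 CellTiter-Glo ATP luminescence, read 20 min after reagent at room temperature, reported viability following 40 h compound treatment at 37 °C. N2a mouse neuroblastoma cells seeded 1500/well; Hill equation gave AC50.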

[9] = Cell Viability - NIH 3T3 (AID 541); details: NIH 3T3 cell viability, qHTS; activity change, negative = cytotoxicity: at 92.2 µM (top of the series);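 further: plate controls were DMSO alone for no effect and tamoxifen positive control for full effect; nearly all actives have a fitted effect of over 25% in size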
Procedure, shortened: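 Intracellular ATP (CellTiter-Glo luminescence, 20 min at room temperature) measured after 40 hr compound exposure at 37 °C of 1000 NIH 3T3 mouse fibroblasts/well in complete medium; AC50 derived by Hill-equation modelling of qHTS concentration-response curves.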

[10] = Cell Viability - HUV-EC-C (AID 542); details: HUV-EC-C endothelial cell viability, qHTS; series mostly up to 92.2 µM; further: on the % scale 0 is the no-effect control and ±100 the full control effect; nearly all actives have a fitted effect of over 35% in size
Procedure, shortened: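 CellTiter-Glo luminescence measured ATP loss in HUV-EC-C cells (1000/well) after 40 hr compound exposure at 37 °C, in complete culture medium. Concentration-response data were Hill-fitted to give AC50.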

[11] = Cell Viability - H-4-II-E (AID 543); details: H-4-II-E rat hepatoma viability; series mostly up to 92.2 µM; further: on the % scale 0 is the no-effect control and ±100 the full control effect; nearly all actives have a fitted effect of over 35% in size
Procedure, shortened: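 CellTiter-Glo luminescence (intracellular ATP) measured after 40 h compound exposure at 37 °C in H-4-II-E rat hepatoma cells seeded at 1500/well. Values are AC50s fitted with the standard Hill equation.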

[12] = Cell Viability - SH-SY5Y (AID 544); details: SH-SY5Y neuroblastoma cell viability; viability change, negative = cytotoxic: at 92.2 µM (top of the series); further: nearly all actives have a fitted effect of over 55% in size
Procedure, shortened: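 Cytotoxicity measured via ATP-dependent luciferase luminescence (CellTiter-Glo) following 40 h, 37 °C exposure of 1500 SH-SY5Y cells per well. Concentration-response data were fitted with the standard Hill equation to give AC50.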

[13] = Cell Viability - Renal Proximal Tubule (AID 545); details: renal proximal tubule cells viability, primary cells of rat origin; series mostly up to 91.7 µM; further: nearly all actives have a fitted effect of over 40% in size
Procedure, shortened: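 Primary rat renal proximal tubule cells (1000/well) were treated with compounds for 40 hr at 37 °C in complete medium. Intracellular ATP was measured by CellTiter-Glo luminescence, and AC50 values came from Hill-equation fits of concentration-response data.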

[14] = Cell Viability - Mesenchymal (AID 546); details: mesenchymal cells viability, qHTS; series mostly up to 91.7 µM;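 further: cells exposed to compound for 40 hours before reading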
Procedure, shortened: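 CellTiter-Glo luminescence (intracellular ATP, 20 min room temperature) after 40 hr compound exposure at 37 °C of 1000 glomerulus-derived human kidney mesenchymal cells/well; AC50 values obtained by fitting qHTS concentration-response data to the Hill equation.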

[15] = Cellular Toxicity (caspase-3) HepG2 (AID 654); details: HepG2 caspase-3 activation, luminescence; series mostly up to 92.2 µM;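 further: cells exposed to compound for 16 hours before reading; 0% = DMSO alone and 100% = caspase signal from 100 µM tamoxifen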
Procedure, shortened: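 Caspase 3/7 activation is measured as a luminescence increase (aminoluciferin substrate) after 16 h compound exposure of human hepatocarcinoma HepG2 cells. AC50 values are Hill fits, scaled between DMSO baseline and 100 uM tamoxifen stimulation.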

[16] = Cellular Toxicity (caspase-3) Jurkat (AID 655); details: Jurkat caspase-3 activation, luminescence; caspase-3 activation: at 92.2 µM (top of the series), DMSO = 0%, tamoxifen = 100%;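 further: cells exposed to compound for 16 h at 37 °C before reading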
Procedure, shortened: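 Jurkat cells (5000/well) in complete medium were treated with compounds for 16 hr at 37 °C, then Caspase-Glo 3/7 luminescence was read after 20 min at room temperature. Data normalized to DMSO (basal) and 100 uM tamoxifen (100%); AC50 from Hill fit.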

[17] = Cellular Toxicity (caspase-3) HUV-EC-C (AID 656); details: HUV-EC-C cells, caspase-3 activation (apoptosis), vehicle = 0, 100 µM tamoxifen = 100%; series mostly up to 92.2 µM
Procedure, shortened: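 HUV-EC-C endothelial cells, 1000/well, were pre-incubated 5 hr at 37°C, then exposed to compounds for 16 hr at 37°C. Caspase-Glo 3/7 luminescence was read after 20 min at room temperature. AC50 came from Hill fits, normalized to DMSO and 100 uM tamoxifen.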

[18] = Cellular Toxicity (caspase-3) SHSY5Y (AID 657); details: SH-SY5Y caspase-3 activation, DMSO zero, 10 µM staurosporine = 100%; series mostly up to 91.7 µM
Procedure, shortened: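 SH-SY5Y human neuroblastoma cells (1500/well) were treated with compounds for 16 h at 37 °C, then Caspase-Glo 3/7 luminescence was read after 1 h at room temperature. Data normalized to DMSO and 10 uM staurosporine; AC50 from Hill fits.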

[19] = Cellular Toxicity (caspase-3) BJ (AID 658); details: BJ fibroblasts, luminescence, normalized: DMSO 0%, staurosporine 100%; series mostly up to 91.7 µM
Procedure, shortened: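 Caspase-Glo 3/7 luminescence, read 1 hr after reagent at room temperature, in normal BJ fibroblasts exposed 16 hours at 37 °C. AC50 values from Hill-equation concentration-response, scaled between DMSO basal and 10 uM staurosporine as 100%.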

[20] = Cellular Toxicity (caspase-3) MRC-5 (AID 659); details: MRC-5 cells, luminescence, normalized: DMSO 0%, 10 µM staurosporine 100%; series mostly up to 91.7 µM
Procedure, shortened: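 Luminescent Caspase-Glo 3/7 read-out (1 h, room temperature) after a 16 h, 37 °C compound exposure of MRC-5 lung fibroblasts at 1500 cells/well. Concentration-response AC50 from Hill equation; 0% DMSO, 100% 10 uM staurosporine.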

ClCCl
inactive: Potency [1] > 92 µM | Potency [2] > 92 µM | Potency [3] > 92 µM | Potency [4] > 92 µM | Potency [5] > 92 µM | Potency [6] > 92 µM | outcome [7] | activity change, negative = cytotoxicity [8] -5.52% | Potency [9] | Potency [10] | Potency [11] | Potency [12] | Potency [13] | Potency [14] | Potency [15] | caspase-3 activation [16] 1.06% | outcome [17] | outcome [18] | outcome [19] | outcome [20]

Oc1cccc(Nc2ccccc2)c1
inactive: Potency [1] > 92 µM | Potency [2] > 92 µM | Potency [3] > 92 µM | Potency [4] > 92 µM | Potency [5] > 92 µM | Potency [6] > 92 µM | outcome [7] | activity change, negative = cytotoxicity [8] -16.5% | Potency [9] | Potency [10] | Potency [11] | Potency [12] | Potency [13] | Potency [14] | Potency [15] | caspase-3 activation [16] 2.02% | outcome [17] | outcome [19] | outcome [20]

Nc1nc2ccccc2[nH]1
inactive: Potency [1] > 92 µM | Potency [2] > 92 µM | Potency [3] > 92 µM | Potency [4] > 92 µM | Potency [5] > 92 µM | Potency [6] > 92 µM | outcome [7] | activity change, negative = cytotoxicity [8] -3.92% | Potency [9] | Potency [10] | Potency [11] | Potency [12] | Potency [13] | Potency [14] | Potency [15] | caspase-3 activation [16] 10.5% | outcome [17] | outcome [19] | outcome [20]

COc1ccc(N)c(OC)c1
inactive: Potency [1] > 92 µM | Potency [2] > 92 µM | Potency [3] > 92 µM | Potency [4] > 92 µM | Potency [5] > 92 µM | Potency [6] > 92 µM | outcome [7] | activity change, negative = cytotoxicity [8] -1.93% | Potency [9] | Potency [10] | Potency [11] | Potency [12] | Potency [13] | Potency [14] | Potency [15] | caspase-3 activation [16] 0.6% | outcome [17] | outcome [18] | outcome [19] | outcome [20]

CC(C)N(C)C
inactive: Potency [1] > 92 µM | Potency [2] > 92 µM | Potency [3] > 92 µM | Potency [4] > 92 µM | Potency [5] > 92 µM | Potency [6] > 92 µM | outcome [7] | activity change, negative = cytotoxicity [8] -3.04% | Potency [9] | Potency [10] | Potency [11] | Potency [12] | Potency [13] | Potency [14] | Potency [15] | caspase-3 activation [16] -0.157% | outcome [17] | outcome [18] | outcome [20]

Cc1ccc2cccnc2c1
inactive: Potency [1] > 92 µM | Potency [2] > 92 µM | Potency [3] > 92 µM | Potency [4] > 92 µM | Potency [5] > 92 µM | Potency [6] > 92 µM | outcome [7] | activity change, negative = cytotoxicity [8] -6.28% | Potency [9] | Potency [10] | Potency [11] | Potency [12] | Potency [13] | Potency [14] | Potency [15] | caspase-3 activation [16] -0.667% | outcome [17] | outcome [18] | outcome [19] | outcome [20]

C1CCOC1
inactive: Potency [1] > 92 µM | Potency [2] > 92 µM | Potency [3] > 92 µM | Potency [4] > 92 µM | Potency [5] > 92 µM | Potency [6] > 92 µM | outcome [7] | activity change, negative = cytotoxicity [8] 3.61% | Potency [9] | Potency [10] | Potency [11] | Potency [12] | Potency [13] | Potency [14] | Potency [15] | caspase-3 activation [16] -0.19% | outcome [17] | outcome [18] | outcome [20]

C=CCOC(=O)CCCCCCCC
inactive: Potency [1] > 92 µM | Potency [2] > 92 µM | Potency [3] > 92 µM | Potency [4] > 92 µM | Potency [5] > 92 µM | Potency [6] > 92 µM | outcome [7] | activity change, negative = cytotoxicity [8] 9.38% | Potency [9] | Potency [10] | Potency [11] | Potency [12] | Potency [13] | Potency [14] | Potency [15] | caspase-3 activation [16] -0.392% | outcome [17] | outcome [18] | outcome [19] | outcome [20]

CC/C=C1/OC(=O)c2ccccc21
inactive: Potency [1] > 92 µM | Potency [2] > 92 µM | Potency [3] > 92 µM | Potency [4] > 92 µM | Potency [5] > 92 µM | Potency [6] > 92 µM | outcome [7] | activity change, negative = cytotoxicity [8] 3.1% | Potency [9] | Potency [10] | Potency [11] | Potency [12] | Potency [13] | Potency [14] | Potency [15] | caspase-3 activation [16] -0.618% | outcome [17] | outcome [18] | outcome [19] | outcome [20]

C=CCn1c(=O)n(CC=C)c(=O)n(CC=C)c1=O
inactive: Potency [1] > 92 µM | Potency [2] > 92 µM | Potency [3] > 92 µM | Potency [4] > 92 µM | Potency [5] > 92 µM | Potency [6] > 92 µM | outcome [7] | activity change, negative = cytotoxicity [8] 0.0467% | Potency [9] | Potency [10] | Potency [11] | Potency [12] | Potency [13] | Potency [14] | Potency [15] | caspase-3 activation [16] -0.997% | outcome [17] | outcome [18] | outcome [20]

CCCC=O
inactive: Potency [1] > 92 µM | Potency [2] > 92 µM | Potency [3] > 92 µM | Potency [4] > 92 µM | Potency [5] > 92 µM | Potency [6] > 92 µM | outcome [7] | activity change, negative = cytotoxicity [8] -20.1% | Potency [9] | Potency [10] | Potency [11] | Potency [12] | Potency [13] | Potency [14] | Potency [15] | caspase-3 activation [16] -0.873% | outcome [17] | outcome [18] | outcome [20]
